The subject of one experiment is CRL-7250. Put plainly: Cytotoxic Profiling of Annotated Libraries Using Quantitative High-Throughput Screening (AID 1296008). On max response: on the % scale 0 is the no-effect control and ±100 the full control effect. Particulars: Five cell lines viability, CellTiter-Glo ATP luminescence, 48-72 h; max response: stronger effect = lower value. A digest of the protocol:
(§1)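 Cytotoxicity was measured as CellTiter-Glo ATP luminescence, read after 10 min at room temperature. Compound treatment of the cells lasted 48 or 72 hr at 37 degrees Celsius in a qHTS format.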
On the technique in general: In ATP-based viability assays light output follows the ATP content of the culture.

For the next experiment, the system named is HEK293. The description is as above. To be noted: Five cell lines viability, CellTiter-Glo ATP luminescence, 48-72 h; max response: stronger effect = lower value. The essentials: as §1
Experiment [1] relates to HaCat. The experiment is described as above. Particulars: Five cell lines viability, CellTiter-Glo ATP luminescence, 48-72 h; max response: stronger effect = lower value. A digest of the protocol: as §1
For a further experiment, the system named is KB-3-1. The description is as above. Particulars: Five cell lines viability, CellTiter-Glo ATP luminescence, 48-72 h; max response: stronger effect = lower value. The essentials: as §1
The subject of a further experiment is NIH3T3. The description is as above. To be noted: Five cell lines viability, CellTiter-Glo ATP luminescence, 48-72 h; max response: stronger effect = lower value. The essentials: as §1
The test system of experiment [2] is HACAT. Description: qHTS assay to identify novel small-molecules to repurpose for Merkel cell carcinoma treatment (AID 1296009). Particulars: MCC and control cell lines, CellTiter-Glo viability, 72 h; at 44.8 µM (top of the series) unless noted. A digest of the protocol:
(§2)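 Cell viability, measured as CellTiter-Glo luminescence, was normalized between DMSO and no-cell wells. The cells had been exposed to 8- or 11-point compound dilutions for 72 hr at 37 degree celsius.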

Another experiment relates to MCC-13. The experiment is described as above. Particulars: MCC and control cell lines, CellTiter-Glo viability, 72 h; series mostly up to 46 µM. The essentials:
as §2

A further experiment deals with TAB165. Description: qHTS profiling for inhibitors of Plasmodium falciparum proliferation (AID 504749). To be noted: P. falciparum in erythrocytes, SYBR Green DNA, 72 h; series mostly up to 28.7 µM. A digest of the protocol: (§3)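 SYBR Green fluorescence of parasite DNA, read after lysis and overnight dark incubation, measured growth over 72 h in erythrocyte culture at 0.3% parasitemia and 2.5% hematocrit. Data normalised to DMSO and 0.29 uM artemisinin, with plate-drift correction.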
(In general: In qHTS, concentration-response curves come from the screen itself.)

For another experiment, the system named is W2. The experiment is described as above. Particulars: P. falciparum in erythrocytes, SYBR Green DNA, 72 h; series mostly up to 28.7 µM. A digest of the protocol:
as §3

The next experiment has as its system HEK293T. Description: qHTS assay to identify novel small-molecules to repurpose for Merkel cell carcinoma treatment (AID 1296009). Particulars: MCC and control cell lines, CellTiter-Glo viability, 72 h; at 44.8 µM (top of the series). A digest of the protocol: as §2

The structures appear in SMILES notation. Several values for one entry are separate records, joined by “and”; a condition that tells them apart may be missing. Equal entries are not always repeated. Records with an inconclusive call do not appear. Where a structure was tested more than once in an assay, its records may differ in their call. Activity calls are given as the source filed them. The call rests on the fitted dose curve; in most records, active means well fitted inhibition curve with a large enough effect; inconclusive means small, poorly fitted or top-dose-only effect; inactive means flat fitted curve, though single readings scatter.
Further: nearly all actives have a fitted effect of over 60% in size.
Potency means the concentration at half of the fitted maximal effect.

Regarding `CCN(c1ccccc1)c1cc(NC)[n+](C)c(C)n1`, the max response is -1.6% (inactive) in the experiment with CRL-7250, 1.35% (inactive) in the experiment with HEK293, 7.88% (inactive) with KB-3-1 and -7.55% (inactive) with NIH3T3. The result with HaCat [1] and in the experiment on HACAT [2] was inactive. Also, the Potency entry with MCC-13 is “inactive”.

`CC[C@@H](C)[C@H](NC(=O)[C@H](CC1CCCCC1)NC(=O)c1ccno1)C(=O)N1CCC2(CCc3ccccc32)CC1`: the max response is -8.58% (inactive) and -11.9% (inactive) with CRL-7250; -11.2% (inactive) with HEK293; -5.09% (inactive) and 8.53% (inactive) in the experiment with KB-3-1; -7.84% (inactive) and -2.63% (inactive) in the experiment with NIH3T3. The call in the experiment on HaCat [1] and in the experiment on HACAT [2] was inactive. In addition, the Potency entry in the experiment with MCC-13 is “inactive”.

Consider `CCCc1nn(C)c2c(=O)[nH]c(-c3cc(S(=O)(=O)N4CCN(C)CC4)ccc3OCC)nc12`, for which the Potency result in the experiment on TAB165 and in the experiment with MCC-13 was “inactive” each time. Further, the max response in the experiment on CRL-7250 was -31.4% (inactive) and 2.3% (inactive); with HaCat [1], -6.49% (inactive) and -10.8% (inactive); with KB-3-1 it was 4.32% (inactive); with NIH3T3, -19.3% (inactive) and 3.51% (inactive). Besides, in the experiment with HEK293, the Potency is 18.7 µM (active). Besides, the call with KB-3-1 was inactive.

In the case of `NCCc1ccc(O)c(O)c1`, in the experiment on TAB165, the Potency result was “inactive”. In addition, the max response with CRL-7250 was 1.67% (inactive) and -14% (inactive); in the experiment on HEK293 it was -42.9% (inactive); in the experiment on HaCat [1], 2.7% (inactive); in the experiment with KB-3-1 it was -3.12% (inactive) and 0.713% (inactive); with NIH3T3, 2.44% (inactive) and -9.95% (inactive). Besides, the molecule was called inactive in the experiment with HaCat [1] and with HACAT [2]. The Potency result in the experiment on MCC-13 was “inactive and 5.31 µM (active)”.

For the molecule `CCOc1cc(C=C2C(=O)N(c3ccccc3)N=C2C)cc(Cl)c1OCC(=O)OC`, the max response is 3.6% (inactive) in the experiment on CRL-7250, 0.832% (inactive) in the experiment with HEK293, 4.4% (inactive) with KB-3-1 and -3.61% (inactive) with NIH3T3. For the same molecule, the molecule was classed as inactive in the experiment with HaCat [1] and in the experiment on HACAT [2]. Also, in the experiment on MCC-13, the Potency result was “inactive”.

`CCOc1ccc(Cc2cc([C@@H]3O[C@H](CO)[C@@H](O)[C@H](O)[C@@H]3O)ccc2Cl)cc1`: the max response with CRL-7250 was -1.42% (inactive); in the experiment on HEK293 it was 1.73% (inactive); in the experiment with KB-3-1 it was 6.49% (inactive); with NIH3T3 it was 1.42% (inactive). The call with HaCat [1] and in the experiment on HACAT [2] was inactive. In the experiment on MCC-13, the Potency result was “inactive”.

With `O=C(O)COCCN1CCN(C(c2ccccc2)c2ccc(Cl)cc2)CC1` (stereo unspecified), the max response was -0.386% (inactive) in the experiment on CRL-7250; 0.378% (inactive) and -0.675% (inactive) in the experiment on HEK293; -5.21% (inactive) and -2.14% (inactive) in the experiment with HaCat [1]; 6.76% (inactive) and 8.88% (inactive) in the experiment on KB-3-1; -0.466% (inactive) in the experiment with NIH3T3. In addition, the outcome in the experiment with NIH3T3 was inactive. Moreover, the Potency entry in the experiment with MCC-13 is “inactive”.

As for `CCC(=O)N[C@H]1CC[C@H](C(=O)N(C)c2ccc(-c3nc4ccccc4o3)cc2)C1`, the max response is -6.63% (inactive) with CRL-7250, -16.3% (inactive) in the experiment on KB-3-1 and -2.14% (inactive) with NIH3T3. For the same molecule, the Potency with HEK293 is 20.9 µM (active). The outcome in the experiment with HaCat [1] and in the experiment on HACAT [2] was inactive. Moreover, the Potency result in the experiment with MCC-13 was “inactive”.

Consider `CCCc1nc2c(C)cc(-c3nc4ccccc4n3C)cc2n1Cc1ccc(-c2ccccc2C(=O)O)cc1`, for which the figures for the Potency in the experiment on TAB165 and in the experiment with W2 were 1.58 µM (active) and 1.9 µM (active), respectively. Besides, the max response is -5.08% (inactive) and 4.25% (inactive) with CRL-7250; 14.7% (inactive) and 4.38% (inactive) in the experiment on KB-3-1; 1.27% (inactive) with NIH3T3. The molecule was called inactive in the experiment with HEK293, in the experiment on HaCat [1], in the experiment with NIH3T3, in the experiment on HACAT [2] and in the experiment on HEK293T. Further, in the experiment with MCC-13, the Potency entry was “inactive”.

`CS(=O)(=O)Oc1ccc2c(NC(N)=O)c(C(=O)c3ccc(Cl)cc3Cl)oc2c1`: the result in the experiment on CRL-7250, with HaCat [1] and in the experiment with HACAT [2] was inactive. In addition, the max response with HEK293 is 3.62% (inactive); in the experiment with KB-3-1 it was 0.867% (inactive); in the experiment with NIH3T3, -0.156% (inactive). Also, in the experiment on MCC-13, the Potency result is “inactive”.

In the case of `CCCn1c(=O)c2[nH]c(C34CC5CC3C[C@@H](C5)C4)nc2n(CCC)c1=O`, in the experiment with CRL-7250, the call was inactive. The max response in the experiment on HEK293 is -11% (inactive); in the experiment on HaCat [1], 4.8% (inactive); in the experiment on KB-3-1, 5.05% (inactive); in the experiment with NIH3T3, -0.656% (inactive). Further, the Potency result in the experiment on MCC-13 is “inactive”.

Regarding `O=C(NOC[C@H](O)CO)c1ccc(F)c(F)c1Nc1ccc(I)cc1F`, the Potency with CRL-7250 was 3.32 µM (active) and 3.66 µM (active); with NIH3T3, 6.51 µM (active). Besides, the call with HEK293 and in the experiment with HEK293T was inactive. For the same molecule, the max response in the experiment with KB-3-1 is 4.78% (inactive) and 5.99% (inactive).

For the molecule `O=C1CCc2cc(OCCCCc3nnnn3C3CCCCC3)ccc2N1`, the Potency result in the experiment with W2 and with MCC-13 was “inactive” throughout. Further, the max response is -14.2% (inactive) and -108% (inactive) with CRL-7250; -7.13% (inactive) in the experiment on HEK293; -0.483% (inactive) and -0.724% (inactive) in the experiment with KB-3-1. In addition, the call with HaCat [1], in the experiment on NIH3T3 and with HACAT [2] was inactive.

Values taken from PubChem BioAssay (NCATS).
